Experimental data from ChEMBL document CHEMBL1157539, “Thousands of chemical starting points for antimalarial lead identification” (Nature, 2010).

Assays:
Type in all cases: functional
Plasmodium falciparum [1] = test: GSK_TCMDC: Inhibition of Plasmodium falciparum 3D7 in whole red blood cells, using parasite LDH activity as an index of growth. Test compounds present at 2uM
Plasmodium falciparum [2] = test: GSK_TCMDC: Inhibition of Plasmodium falciparum Dd2 in whole red blood cells, using parasite LDH activity as an index of growth. Test compounds present at 2uM
HepG2 = test: GSK_TCMDC: Percent inhibition of human HepG2 cell line. Test compounds present at 10uM.

SMILES | Inhibition (Plasmodium falciparum [1]) [%] | Inhibition (Plasmodium falciparum [2]) [%] | Inhibition (HepG2) [%]
Cc1ccc2[nH]c3c(NCCCN4CCOCC4)ncnc3c2c1 | 100 | 9 | 0
O=C(/C=C/c1ccc(Cl)cc1)NCCCCCN1CCN(C(=O)Nc2ccc(Cl)c(C(F)(F)F)c2)CC1 | 94 | 5 | 18
COc1ccc(NCCCNc2ccnc3ccccc23)cc1 | 88 | 17 | 34
Cc1nnsc1C(=O)Nc1cccc(-c2ccc(-c3nc4cc(F)ccc4[nH]3)cc2)c1 | 100 | 89 | 51
COc1ccc(CNCc2ccc(-c3cccc(-c4nc5cccc(C)c5[nH]4)c3)cc2)cc1.O=C(O)C(F)(F)F | 100 | 100 | 69
CCc1cn2c3c(cc(C(=O)N[C@@H](Cc4ccccc4)[C@H](O)CNC4CCOCC4)cc13)N(CC(F)(F)F)S(=O)(=O)CC2.O=CO | 98 | 98 | 4
Fc1ccc(CNc2nc(-c3ccc(F)c(C(F)(F)F)c3)n(-c3cccc(C(F)(F)F)c3)n2)cc1 | 95 | 80 | 0
CC(C)n1nc(C(=O)N2CCN(c3ccccc3)CC2)c2ccccc2c1=O | 96 | 3 | 34
Cn1cnc2c(SCc3ccc(OCc4ccccc4)cc3)ncnc21 | 95 | 87 | 1
Cc1nc(N)nc(N)c1-c1ccc(Br)cc1 | 98 | 1 | 46
COc1cccc2cc(C(=O)N[C@@H](CC(C)C)C(=O)N[C@H](/C=N/N(C)C(=O)OC(C)(C)C)CC(=O)OC(C)(C)C)oc12 | 87 | 67 | 5
c1ccc(Oc2ccc(Nc3ccnc4cc(-c5ccc(CNCCN6CCOCC6)o5)ccc34)cc2)nc1 | 100 | 100 | 0
COc1ccc(C(O)CNC(C)CCc2ccc(F)cc2)cc1C(F)(F)F.Cl (stereo not given) | 99 | 98 | 92
CCOC(=O)c1cc(=O)c2ccc(OCC#N)cc2o1 | 88 | 86 | 2
CC(=O)c1c(Cc2ccccc2Cl)c[nH]c1C | 95 | 53 | 0
Nc1ccnc(N2CCC(CCOc3cc(C(F)(F)F)nc4c(C(F)(F)F)cccc34)CC2)c1 | 98 | 17 | 35
CCOc1c(OC)ccc2c1CCN(CCN1CCC(NC(=O)c3ccc(-c4cccc(C(F)(F)F)c4C(F)(F)F)cc3)CC1)C2 | 100 | 57 | 30
COc1cc2nc(N3CCC(CNC(=O)c4ccc(-c5ccc(C(=O)N(C)C)cc5C)cc4)CC3)nc(N3CCN(C)CC3)c2cc1OC | 88 | 84 | 26
COc1ccc(CNC2CCN(C)CC2)cc1-c1ccc(S(=O)(=O)NCCc2ccccn2)s1.O=C(O)C(F)(F)F | 100 | 12 | 6
Cc1nc(O)c2c(ccc3ccc(CNc4ccc(C(=O)N[C@@H](CCC(=O)O)C(=O)O)c(F)c4)cc32)n1 | 96 | 96 | 41

SMILES | Inhibition (Plasmodium falciparum [1]) [%] | Inhibition (Plasmodium falciparum [2]) [%] | Inhibition (HepG2) [%]
Cc1cccc2nc(-c3ccc(-c4cccc(CNCCCNS(C)(=O)=O)c4)s3)[nH]c12.O=C(O)C(F)(F)F | 99 | 19 | 20
O=C(Nc1cccc(-c2cccc(-c3nc4cc(C(F)(F)F)ccc4[nH]3)c2)c1)c1ccncc1 | 100 | 61 | 52
O=C(Nc1ccc(F)cc1)c1nc2ccccc2nc1Cl | 80 | 62 | 44
Nc1ccn([C@@H]2O[C@H](COC(c3ccccc3)(c3ccccc3)c3ccccc3)[C@@H](O)[C@@H]2O)c(=O)n1 | 93 | 2 | 26
CN1N=C2c3ccccc3CCC2C1c1ccc(C#N)cc1 (stereo not given) | 95 | 85 | 0
CCOC(=O)C1CCN(CCCNC(=O)/C(=C/C=C/c2cc3cc(Cl)c(Cl)cc3[nH]2)OC)CC1 | 87 | 78 | 23
Cl.Nc1nc(N)c2c(Cl)c(N(Cc3ccccc3)Cc3ccccc3)ccc2n1 | 96 | 2 | 66
c1ccc(CN2CCC(NCc3ccc(-c4cncc5ccccc45)cc3)CC2)cc1 | 98 | 19 | 21
O=C(Nc1cccc(CN2CCCN(Cc3ccccc3)CC2)c1)c1cc2ccccc2s1.O=C(O)C(F)(F)F | 87 | 28 | 41
CCOc1cc(Cc2cnc(N)nc2N)cc(OCC)c1O | 89 | 0 | 6
CC(C)(C)N1CCC(N(Cc2ccc(-c3ccc(C(F)(F)F)cc3)cc2)C(=O)Cn2c(CCc3cccc(F)c3F)nc(=O)c3cccnc32)CC1.O=C(O)C(O)C(O)C(=O)O | 100 | 53 | 94
CCN(CC)CCN(Cc1ccc(-c2ccc(C(F)(F)F)cc2)cc1)C(=O)Cn1c(CCc2cccc(F)c2F)nc(=O)c2cc(F)c(F)cc21.O=C(O)C(O)C(O)C(=O)O | 100 | 56 | 41
CCc1ccc(C2CCN(CCCCNC(=O)c3ccc(-c4ccc(C#N)cc4)cc3)CC2)c(OCCO)c1.Cl | 94 | 61 | 24
CCC(CC)(Cc1ccccc1)NC(=O)[C@H](Cc1ccc(OC)c(OC)c1)Nc1ccc(C#N)c2ccccc12.O=C(O)C(F)(F)F | 90 | 69 | 16
CCCCNC(=O)[C@@H](NC(=O)c1ccc(O)c(-c2ccc(Cl)c(Cl)c2)c1)C(C)C | 97 | 98 | 0
COc1ccc(-c2ccc(NC(=O)c3ccc(F)cc3)cc2)cc1CN1CCCN(C)CC1.O=C(O)C(F)(F)F | 98 | 35 | 29
Cc1ccc2c(=O)c3cc(C)ccc3[nH]c2c1 | 96 | 94 | 10
COc1ccc2c(N/N=C/c3cccc([N+](=O)[O-])c3)ccnc2c1 | 100 | 99 | 0
O=C(Nc1ccc(-c2cccc(-c3nc4cc(C(F)(F)F)ccc4[nH]3)c2)cc1)c1csnn1 | 98 | 25 | 42
Cc1cc(OCCCNC(=N)c2ccc3ccccc3c2)c(C(C)C)cc1Cl.Cc1ccc(S(=O)(=O)O)cc1 | 95 | 10 | 89

SMILES | Inhibition (Plasmodium falciparum [1]) [%] | Inhibition (Plasmodium falciparum [2]) [%] | Inhibition (HepG2) [%]
CN(C)CCN(C)Cc1ccc(-c2ccc(NC(=O)c3ccc(Cl)cc3)cc2)cc1.O=C(O)C(F)(F)F | 91 | 19 | 51
CCc1cc(C(=O)c2cccc(C)c2)c(NC(=O)CN2CCN(C(=O)c3ccco3)CC2)s1 | 91 | 85 | 0
COc1ccc(NC(=O)N2CCN(CCCCCNC(=O)/C=C/c3ccc(C(F)(F)F)cc3)CC2)cc1Cl | 94 | 0 | 25
CN(C)CCOc1ccc(-c2cc(-c3ccc(Cl)c(O)c3)c(-c3ccnc(N)n3)o2)cc1 | 100 | 95 | 43
CNCCNCc1cccc(-c2cccc(-c3nc4cccc(C)c4[nH]3)c2)c1.O=C(O)C(F)(F)F | 98 | 9 | 6
c1ccc(C2=NN=C(c3ccccn3)C3C4CC(C23)C2C3CC(c5ccccc53)C42)nc1 (stereo not given) | 98 | 77 | 39
Clc1ccccc1CNc1noc(-c2sccc2Br)n1 | 97 | 93 | 0
Cc1nc(-c2cccc(NC(C)C(=O)Nc3cc(C(F)(F)F)ccc3N3CCOCC3)c2)cs1 (stereo not given) | 82 | 97 | 3
CCOC(=O)CN(c1ccc(Br)cc1OCCOc1cc(Br)ccc1N(CC(=O)OCC)C(C)C(=O)OCC)C(C)C(=O)OCC (stereo not given) | 94 | 6 | 0
CCOc1c(CCNCCCCNCCc2ccc3ccccc3c2OCC)ccc2ccccc12.CS(=O)(=O)O | 94 | 87 | 100
COc1ccc(CN2CCCN(Cc3ccc(C(=O)Nc4ccc(Cl)cc4)cc3)CC2)cc1.O=C(O)C(F)(F)F | 91 | 3 | 46
COc1ccc(CNC(=O)C2Cc3ccccc3CN2Cc2ccc3ccccc3c2)cc1 (stereo not given) | 96 | 84 | 15
Cl.O=C(OCC1CCN(Cc2ccccc2)C1)c1ccc(Cl)cc1 (stereo not given) | 100 | 4 | 0
COc1cc(NC2=NS(=O)(=O)c3cc(Cl)ccc3N2C)cc(OC)c1OC.O=C(O)C(F)(F)F | 100 | 100 | 0
COc1ccc(Nc2nc(NCc3cccc(NS(C)(=O)=O)c3)cc(-c3ccc(OC)cc3)n2)cc1 | 84 | 5 | 0
O=C(NCCCCN1CCC2c3cccc(O)c3CCC21)c1ccc(-c2ccccc2)cc1 (stereo not given) | 81 | 50 | 23
Cc1ccc(NC(=O)c2ccc(CN3CCCN(Cc4cccc(O)c4)CC3)cc2)cc1.O=C(O)C(F)(F)F | 90 | 31 | 39
CCN(CCO)CCCC(C)Nc1ccnc2cc(Cl)ccc12.O=S(=O)(O)O (stereo not given) [HYDROXYCHLOROQUINE SULFATE] | 99 | 0 | 3
Cl.c1ccc(COc2ccc(Nc3ncnc4ccc(-c5ccc(CN6CCSCC6)o5)cc34)cc2)cc1 | 94 | 4 | 4
O=C(Nc1nc2cc(S(=O)(=O)NCCc3ccc(F)cc3)ccc2n1CCCn1ccnc1)c1ccc(Cl)cc1.O=C(O)C(F)(F)F | 100 | 55 | 18
